A number with no mark means an inactive call. Inconclusive results are not listed. The source made the active and inactive calls. Unless noted, calls follow the shape of the full dose curve.

Assay [1] has as its target Gonadotropin-releasing hormone receptor (Homo sapiens) (UniProt P30968). Description: Human gonadotropin-releasing hormone receptor (GnRHR) small molecule agonists, calcium flux assay in GnRHR-HEK293 cells (AID 1920063). Also: nearly all actives have a fitted effect of over 35% in size. The gist of the method: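 Intracellular calcium rise is the read-out: engineered human GnRHR HEK293 cells, dye-loaded, are exposed to DMSO-dissolved compounds and fluorescence at Ex/Em 480/540 is tracked for 3 min.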
(A change in cytosolic calcium serves as a functional read-out for many receptors and channels.)

Assay [2] can be described thus: G protein-coupled receptor (GPCR) small molecule agonists, calcium flux assay: HEK293 wild type cell line counter screen (AID 1920065). The method, boiled down: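 Fluorescence intensity signals activation. After overnight (18 h) culture and a 1 h calcium dye load at 37 C, compounds are added by pin tool and the plate read at 480/540 nm for 3 min in 1 s steps.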
The nature of assay [3]: p53 small molecule agonists, cell-based qHTS assay with human liver microsomes (AID 1963577). The method, boiled down: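 Cells carrying a p53-responsive bla reporter were rested 5 h (37 C, 5% CO2) before compound transfer. Human liver microsomes plus NADPH, 0.5 mg/mL final apiece, supplied metabolism during the 16 h 37 C exposure.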
Background: qHTS replaces the single test concentration by a dilution series.

The nature of assay [4]: p53 small molecule agonists, cell-based qHTS assay with rat liver microsomes (AID 1963578). The method, boiled down:
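Fluorescence from a beta-lactamase reporter under a p53 response element was measured after cells had been incubated 16 h at 37 C with test compound and rat liver microsomes plus NADPH (0.5 mg/mL final each).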

A short description of assay [5]: p53 small molecule agonists, cell-based qHTS assay with human liver microsomes: qHTS cell viability counter screen (AID 1963579). Also: nearly all actives have a fitted effect of over 45% in size. The gist of the method:
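Seed p53RE-bla cells at 4,000 per well; incubate 5 h at 37 C; add compound, human liver microsomes and NADPH; incubate 16 h at 37 C; add CellTiter-Glo; after 30 min at room temperature, read luminescence.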

Assay [6] is described as follows: p53 small molecule agonists, cell-based qHTS assay with rat liver microsomes: qHTS cell viability counter screen (AID 1963580). Also: nearly all actives have a fitted effect of over 45% in size. The method, boiled down:
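Luminescent ATP readout (CellTiter-Glo, 30 min at room temperature) reports viability of p53RE-bla HCT-116 cells after 16 h at 37 C with test compounds under metabolic activation by rat liver microsomes and NADPH at 0.5 mg/mL final each.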

Assay [7] in a line: p53 small molecule agonists, cell-based qHTS assay (AID 1963582; active = well fitted activation curve with a large enough effect in the signal ratio in the repeat runs, not every such curve was filed as active; the % refers to the signal ratio). The method, boiled down:
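After plating, p53RE-bla cells sat 5 h in the incubator; compounds or DMSO vehicle were pinned in; a 16 h incubation at 37 C followed; FRET substrate was added and, 2 h later at RT, fluorescence was measured.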

For assay [8], the target named is 5-hydroxytryptamine receptor 2A (Homo sapiens) (UniProt P28223). Description: 5-hydroxytryptamine receptor 2A (HTR2A) small molecule antagonists, cell-based qHTS assay (AID 1963586). Also: nearly all actives have a fitted effect of over 45% in size. The method, boiled down: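 CHO cells stably expressing human HTR2A were plated for 18 h at 37 C, then loaded with calcium dye for 1 h. Compounds were preincubated 5 min at room temperature before DOI (4 nM solution) was added. Kinetic fluorescence was read for 3 min.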

For assay [9] the target is unchanged. Description: 5-hydroxytryptamine receptor 2A (HTR2A) small molecule agonists, cell-based qHTS assay (AID 1963587). Also: nearly all actives have a fitted effect of over 30% in size. The gist of the method:
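HTR2A-CHO cells, plated 18 h at 37 C/5% CO2, dye-loaded 1 h at 37 C; compounds in DMSO added by pin tool (agonist mode). Intracellular calcium flux read as kinetic fluorescence on FDSS over 2 min at 1 s intervals.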

Assay [10] deals with Muscarinic acetylcholine receptor M1 (Homo sapiens) (UniProt P11229). Kind of assay: Cholinergic receptor muscarinic 1 (CHRM1) small molecule agonists, cell-based qHTS assay (AID 1963589). Also: nearly all actives have a fitted effect of over 35% in size. The method, boiled down: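 Fluorescent calcium dye reports M1 activation in stably transfected CHO cells. Compounds, 15 concentrations, added after 1 h dye loading at 37 C; kinetic reading at 1 sec intervals.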

The nature of assay [11]: cAMP Responsive Elements (CRE) small molecule antagonists, cell-based qHTS assay (AID 1963591; active = well fitted inhibition curve with a large enough effect in the signal ratio in the repeat runs, not every such curve was filed as active; the % refers to the signal ratio). The method, boiled down:
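Stimulation used NKH477 at a final 0.25 uM for 3 h in compound-treated CRE-bla HEK293T cells, seeded 18 h beforehand. Reporter activity was measured with LiveBLAzer B/G FRET substrate after 2 h at room temperature.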

Assay [12] addresses D(2) dopamine receptor (Homo sapiens) (UniProt P14416). Description: Dopamine D2 receptor (DRD2) small molecule agonists, cell-based qHTS assay (AID 1963594). Also: nearly all actives have a fitted effect of over 35% in size. The method, boiled down:
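HEK293 cells stably expressing DRD2 were cultured 24 h at 37 C, then given Ro20-1724 (0.1 mM final) and compounds for 10 min at room temperature. NKH477 (200nM) was then added for 30 min. cAMP was read by HTRF.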

For assay [13] the target is unchanged. Description: Dopamine D2 receptor (DRD2) small molecule antagonists, cell-based qHTS assay (AID 1963595; active = well fitted inhibition curve with a large enough effect in the signal ratio in the repeat runs, with a control signal flat; the % refers to the signal ratio). The method, boiled down:
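Antagonism was scored as restored cAMP in HEK293-DRD2 cells. These cells were stimulated with 200 nM NKH477 and 12 nM quinpirole for 30 min at room temperature, in the presence of 0.1 mM Ro20-1724.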

A short description of assay [14]: Nuclear factor erythroid 2-related factor 2/antioxidant responsive element (Nrf2/ARE) small molecule agonists: luciferase reporter gene qHTS assay in human keratinocytes (AID 1919969). Also: nearly all actives have a fitted effect of over 35% in size. Also: potency is read from the fitted curve at half-maximal effect.
A short description of assay [15]: p53 small molecule agonists, cell-based qHTS assay: qHTS cell viability counter screen (AID 1963581). Also: nearly all actives have a fitted effect of over 45% in size. The gist of the method:
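Luminescence from CellTiter-Glo, reflecting ATP content, serves as the cytotoxicity measure; it is taken after the 2 h reporter substrate step in HCT-116 p53RE-bla cells dosed for 16 h at 37 C.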

Assay [16] has as its target Muscarinic acetylcholine receptor M1 (Homo sapiens) (UniProt P11229). Kind of assay: Cholinergic receptor muscarinic 1 (CHRM1) small molecule antagonists, cell-based qHTS assay (AID 1963588). Also: nearly all actives have a fitted effect of over 40% in size. The gist of the method:
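Compounds were tested at 15 concentrations in three independent runs. Dye-loaded CHRM1-CHO cells were exposed 5 min at room temperature before stimulation by acetylcholine added at 50nM. Intracellular calcium was read kinetically on FDSS for 3 min.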

For assay [17], the target named is Beta-2 adrenergic receptor (Homo sapiens) (UniProt P07550). Description: Adrenergic beta2 receptor (ADRB2) small molecule antagonists, cell-based qHTS assay (AID 1963592). Also: series mostly up to about 92 µM; nearly all actives have a fitted effect of over 50% in size. The gist of the method:
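Assay format: CHO-ADRB2 cells, 18-20hr seeding at 37C/5% CO2, then compound plus 1nM isoproterenol agonist mix for 0.5hr RT. Homogeneous time-resolved fluorescence cAMP detection after 1hr, expressed as 665/615 nm ratio.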

Assay [18] has as its target KiSS-1 receptor (Homo sapiens) (UniProt Q969F8). Kind of assay: Human kisspeptin (KISS1R) small molecule agonists, calcium flux assay in KISS1R-HEK293 cells (AID 1920064; active = well fitted activation curve with a large enough effect in the repeat runs). The gist of the method: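 Concentration-response testing used 15 concentrations in triplicate on human KISS1R-expressing HEK293 cells. Calcium-dependent fluorescence (Ex/Em 480/540) was followed kinetically for 3 min after compound transfer.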

A short description of assay [19]: cAMP Responsive Elements (CRE) small molecule agonists, cell-based qHTS assay (AID 1963590). The method, boiled down: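 Compound exposure lasted 3 h at 37 C/5% CO2 in CRE-bla HEK 293T cells grown in assay medium with 10% dialyzed FBS and 25 mM HEPES. Reporter signal came from LiveBLAzer B/G FRET substrate, 2 h, room temperature.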
In assay [20] the target is Beta-2 adrenergic receptor (Homo sapiens) (UniProt P07550). Kind of assay: Adrenergic beta2 receptor (ADRB2) small molecule agonists, cell-based qHTS assay (AID 1963593).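 Also: CHO cells stably overexpressing human ADRB2.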 The method, boiled down: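 CHO cells stably over-expressing ADRB2 were plated overnight at 37C, then dosed with compounds plus a stimulation mix containing 100uM IBMX and 25uM Ro-20-1724 for 0.5hr at room temperature. cAMP was measured by HTRF competition, 1hr.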
Chain of Beta-2 adrenergic receptor (Homo sapiens) (P07550 whole entry, looked up): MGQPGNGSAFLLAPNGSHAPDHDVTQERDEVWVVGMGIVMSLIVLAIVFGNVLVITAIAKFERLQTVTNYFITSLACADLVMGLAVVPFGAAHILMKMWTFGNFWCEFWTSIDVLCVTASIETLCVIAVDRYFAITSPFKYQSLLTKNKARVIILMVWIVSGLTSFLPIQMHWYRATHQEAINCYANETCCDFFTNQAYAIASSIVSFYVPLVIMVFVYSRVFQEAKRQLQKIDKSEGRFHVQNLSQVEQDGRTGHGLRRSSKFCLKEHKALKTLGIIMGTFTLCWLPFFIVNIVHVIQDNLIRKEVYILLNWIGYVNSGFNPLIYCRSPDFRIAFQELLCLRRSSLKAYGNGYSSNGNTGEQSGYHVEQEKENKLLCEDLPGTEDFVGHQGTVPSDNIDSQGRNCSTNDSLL

Chain of KiSS-1 receptor (Homo sapiens) (Q969F8 whole entry, looked up): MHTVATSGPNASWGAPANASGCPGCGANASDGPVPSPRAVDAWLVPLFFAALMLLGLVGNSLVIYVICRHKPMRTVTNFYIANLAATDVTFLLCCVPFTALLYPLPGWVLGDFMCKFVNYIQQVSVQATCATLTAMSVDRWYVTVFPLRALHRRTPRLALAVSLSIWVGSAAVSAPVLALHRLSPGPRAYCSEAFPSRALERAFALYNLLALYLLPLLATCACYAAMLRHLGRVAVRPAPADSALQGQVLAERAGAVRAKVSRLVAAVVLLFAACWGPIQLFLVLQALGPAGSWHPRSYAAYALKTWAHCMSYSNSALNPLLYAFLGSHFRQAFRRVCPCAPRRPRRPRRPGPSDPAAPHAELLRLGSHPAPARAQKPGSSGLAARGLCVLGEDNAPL
Chain of 5-hydroxytryptamine receptor 2A (Homo sapiens) (P28223 whole entry, looked up): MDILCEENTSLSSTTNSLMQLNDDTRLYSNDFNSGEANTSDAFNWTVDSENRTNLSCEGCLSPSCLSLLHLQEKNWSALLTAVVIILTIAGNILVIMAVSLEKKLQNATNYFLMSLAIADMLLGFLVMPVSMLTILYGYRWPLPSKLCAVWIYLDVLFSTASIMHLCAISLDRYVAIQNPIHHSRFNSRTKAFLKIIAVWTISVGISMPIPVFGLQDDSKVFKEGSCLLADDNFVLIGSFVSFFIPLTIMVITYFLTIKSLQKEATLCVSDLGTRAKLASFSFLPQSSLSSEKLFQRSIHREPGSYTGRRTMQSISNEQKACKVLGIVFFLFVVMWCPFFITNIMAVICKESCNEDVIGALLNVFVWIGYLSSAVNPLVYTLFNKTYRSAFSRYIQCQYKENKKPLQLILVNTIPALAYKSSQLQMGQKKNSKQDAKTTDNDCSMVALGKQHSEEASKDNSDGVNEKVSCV
Chain of Gonadotropin-releasing hormone receptor (Homo sapiens) (P30968 whole entry, looked up): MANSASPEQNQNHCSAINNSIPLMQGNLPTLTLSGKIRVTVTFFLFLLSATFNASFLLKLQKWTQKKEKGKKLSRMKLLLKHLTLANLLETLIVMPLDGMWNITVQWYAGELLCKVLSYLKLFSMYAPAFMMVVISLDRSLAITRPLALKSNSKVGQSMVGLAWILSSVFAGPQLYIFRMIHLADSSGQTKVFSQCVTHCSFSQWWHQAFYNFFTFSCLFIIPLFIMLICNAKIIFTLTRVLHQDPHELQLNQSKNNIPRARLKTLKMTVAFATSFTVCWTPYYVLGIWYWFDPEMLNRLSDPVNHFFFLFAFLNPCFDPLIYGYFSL
Chain of Muscarinic acetylcholine receptor M1 (Homo sapiens) (P11229 whole entry, looked up): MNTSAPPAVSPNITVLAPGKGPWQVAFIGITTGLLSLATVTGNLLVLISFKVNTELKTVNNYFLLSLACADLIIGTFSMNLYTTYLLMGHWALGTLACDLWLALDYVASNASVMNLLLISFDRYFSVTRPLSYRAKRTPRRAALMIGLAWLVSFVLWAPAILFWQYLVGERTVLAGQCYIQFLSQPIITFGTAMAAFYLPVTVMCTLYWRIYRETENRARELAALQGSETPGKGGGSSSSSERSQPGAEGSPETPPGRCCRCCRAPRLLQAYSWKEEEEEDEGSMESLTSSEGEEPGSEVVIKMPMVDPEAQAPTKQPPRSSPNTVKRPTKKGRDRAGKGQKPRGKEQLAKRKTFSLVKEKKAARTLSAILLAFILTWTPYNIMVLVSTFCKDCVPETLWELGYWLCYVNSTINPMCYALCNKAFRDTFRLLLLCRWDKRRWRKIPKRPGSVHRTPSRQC
Chain of D(2) dopamine receptor (Homo sapiens) (P14416 whole entry, looked up): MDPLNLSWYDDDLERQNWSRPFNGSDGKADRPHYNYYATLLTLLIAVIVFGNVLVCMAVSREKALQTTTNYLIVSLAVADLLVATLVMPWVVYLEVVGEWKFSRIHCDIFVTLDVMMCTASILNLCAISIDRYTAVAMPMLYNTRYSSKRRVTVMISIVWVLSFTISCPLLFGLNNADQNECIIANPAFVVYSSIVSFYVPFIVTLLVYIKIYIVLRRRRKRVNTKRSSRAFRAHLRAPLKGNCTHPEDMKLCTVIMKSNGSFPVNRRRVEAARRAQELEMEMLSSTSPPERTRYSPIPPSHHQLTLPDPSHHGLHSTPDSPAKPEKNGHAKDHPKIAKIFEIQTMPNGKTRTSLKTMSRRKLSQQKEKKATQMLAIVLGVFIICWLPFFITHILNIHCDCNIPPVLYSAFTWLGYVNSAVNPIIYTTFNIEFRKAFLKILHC

On to `CCc1cc(Cc2cc(CC)cc(C(C)(C)C)c2O)c(O)c(C(C)(C)C)c1`, for which the Potency entry in assay [1], in assay [3], in assay [4], in assay [5], in assay [6] and in [7] was “inactive” in each case. The Potency result in assay [8], in assay [9], in [10], in assay [11], in assay [12] and in [13] was “inactive” throughout. Further, in assay [2], the result was inactive.
For `CCCc1ccc(O)c(OC)c1`, the Potency entry in [14], in assay [1], in assay [3], in assay [4], in assay [5] and in assay [6] was “inactive” in each case. Moreover, the Potency result in assay [15], in [7], in assay [8], in [9], in [16] and in [10] was “inactive” in each case. Also, the Potency entry in assay [11], in [17], in assay [12] and in [13] was “inactive” each time. Also, the outcome in assay [2] was inactive.
Consider `CCCCCCCCCC[N+](C)(C)[O-]`, for which the Potency entry in assay [14], in [1], in assay [3], in [4], in [5] and in assay [6] was “inactive” each time. Also, the Potency entry in assay [15], in assay [7], in assay [8], in assay [16], in assay [10] and in [19] was “inactive” throughout. The Potency entry in [11], in assay [20], in assay [12] and in assay [13] was “inactive” throughout. The outcome in assay [18] was inactive.
Consider `O=c1[nH]c(=O)n([C@H]2O[C@H](CO)[C@@H](O)[C@@H]2O)cc1/C=C\Br`, for which the Potency entry in assay [1], in assay [3], in assay [4], in assay [5], in assay [6] and in [15] was “inactive” in each case. Further, the Potency result in assay [8], in assay [9], in assay [16], in assay [10], in assay [11] and in [12] was “inactive” throughout. In assay [13], the Potency result was “inactive”. Besides, the result in assay [18] and in [2] was inactive.
In the case of `O=C1CCC(C2CCCCC2)CC1`, the Potency entry in [14], in assay [1], in assay [3], in assay [4], in assay [5] and in assay [15] was “inactive” each time. Moreover, the Potency result in assay [8], in [9], in [16], in assay [10], in [19] and in assay [11] was “inactive” in each case. Further, the Potency result in [17], in [20], in assay [12] and in assay [13] was “inactive” throughout. Besides, in assay [18], the result was inactive.
On to `C[N+](C)(C)CC(O)CC(=O)[O-]` (stereo not drawn), for which the Potency entry in [14], in [1], in assay [3], in [4], in assay [5] and in assay [6] was “inactive” throughout. The Potency result in assay [15], in [7], in assay [19], in assay [11], in assay [17] and in assay [20] was “inactive” throughout. For the same molecule, the Potency result in assay [12] and in assay [13] was “inactive” in each case. Moreover, the outcome in assay [18] was inactive.
For `CCCCCCCC1CCCC1=O` (stereo not drawn), the Potency result in [14], in [3], in [4], in assay [5], in assay [15] and in assay [7] was “inactive” in each case. Besides, the Potency result in assay [8], in assay [9], in assay [16], in assay [10], in assay [19] and in assay [11] was “inactive” throughout. For the same molecule, the Potency entry in [17], in [12] and in assay [13] was “inactive” in each case. Further, the outcome in [18] and in assay [2] was inactive.
With `C/C(=N\O)c1ccc(OCC(=O)N2CCCCC2)cc1`, the Potency in assay [14] was 11.9 µM (active). Moreover, the result in assay [18] and in assay [2] was inactive. In addition, the Potency result in [4], in assay [5], in [6], in [15], in assay [8] and in assay [9] was “inactive” throughout. For the same molecule, the Potency entry in [16], in [10], in assay [19], in assay [11], in assay [17] and in assay [20] was “inactive” each time. In addition, the Potency entry in assay [12] and in assay [13] was “inactive” throughout.
